The values that follow come from PubChem BioAssay (EPA / NIEHS).

Where “and” joins values, the source holds several entries; their conditions need not be identical. Equal values may be shown once. A structure can be active in one record and inactive in another. Calls of active or inactive are those of the source. Rule for the calls: active = hit-call score of the fitted dose curve at least 0.9, where 1 is the maximum; inactive = score below 0.9.

Assay [1] in a line: BSK_hDFCGF_SRB: Viability Assessment in the BioMAP Diversity Plus: hDFCGF Assay (AID 2283061).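 Note: cells exposed to compound for 24 h before the read.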 The settings on record: primary human foreskin fibroblasts. The essentials: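 Human foreskin primary fibroblasts were treated with compound and assessed 24 h after dosing. Total protein was measured by sulforhodamine B staining (0.1% SRB after 10% TCA fixation, 560 nm read) as a cytotoxicity marker, with bidirectional fitting against DMSO baseline.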

Read-out in assay [2]: TIMP metallopeptidase inhibitor 1 (TIMP1), TIMP1 (gene 7076)
The experiment in a line: BSK_hDFCGF_TIMP1: BioMAP Diversity Plus: hDFCGF Assay for TIMP metallopeptidase inhibitor 1 (TIMP1) Biomarker Activity (AID 2283062). The following applies: primary human foreskin fibroblasts; actives raise or lower the signal. The essentials: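 Primary human foreskin fibroblasts in the hDFCGF system were dosed with compound for 24 h, then TIMP-1 was measured by ELISA. Activity was fitted bidirectionally relative to DMSO control; parallel SRB staining assessed cytotoxicity.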

Read-out in assay [3]: Monokine induced gamma interferon (MIG), CXCL9 (gene 4283)
Briefly: BSK_hDFCGF_MIG: BioMAP Diversity Plus: hDFCGF Assay for Monokine induced gamma interferon (MIG) Biomarker Activity (AID 2283063). The following applies: primary human foreskin fibroblasts; actives raise or lower the signal. The essentials:
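ELISA read-out of MIG from primary human dermal fibroblasts 24 h post-dosing. Gain or loss of signal fitted bidirectionally, DMSO as baseline.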

Read-out in assay [4]: Matrix Metallopeptidase 1 (MMP1), MMP1 (gene 4312)
Briefly: BSK_hDFCGF_MMP1: BioMAP Diversity Plus: hDFCGF Assay for Matrix Metallopeptidase 1 (MMP1) Biomarker Activity (AID 2283064). The following applies: primary human foreskin fibroblasts; actives raise or lower the signal. In a few lines: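 hDFCGF primary fibroblasts (human foreskin); chemical added; 24 h; MMP1 by ELISA; bidirectional fit vs DMSO.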

Read-out in assay [5]: Vascular cell adhesion molecule 1 (VCAM1), VCAM1 (gene 7412)
The experiment in a line: BSK_hDFCGF_VCAM1: BioMAP Diversity Plus: hDFCGF Assay for Vascular cell adhesion molecule 1 (VCAM1) Biomarker Activity (AID 2283065).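 For AC50: VCAM-1 protein level quantified by ELISA after 24 h chemical exposure.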 The settings on record: primary human foreskin fibroblasts; actives raise or lower the signal. In a few lines:
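Primary human foreskin fibroblasts (hDFCGF system) were dosed with chemical and VCAM-1 was measured by ELISA 24 h later. Bidirectional curve fitting used DMSO as negative control and activity baseline.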

Read-out in assay [6]: Plasminogen activator inhibitor-1 (PAI1), SERPINE1 (gene 5054)
Briefly: BSK_hDFCGF_PAI1: BioMAP Diversity Plus: hDFCGF Assay for Plasminogen activator inhibitor-1 (PAI1) Biomarker Activity (AID 2283066). The following applies: primary human foreskin fibroblasts; actives raise or lower the signal. In a few lines: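 Primary dermal fibroblasts (human foreskin), hDFCGF system; compound 24 h; PAI-1 by ELISA; bidirectional fit vs DMSO control.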

Read-out in assay [7]: Intercellular Adhesion Molecule 1 (ICAM1), ICAM1 (gene 3383)
The experiment in a line: BSK_KF3CT_ICAM1: BioMAP Diversity Plus: KF3CT Assay for Intercellular Adhesion Molecule 1 (ICAM1) Biomarker Activity (AID 2283067). The settings on record: primary human keratinocytes with fibroblasts; actives raise or lower the signal. In a few lines: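 Human keratinocyte plus foreskin fibroblast primary co-culture was exposed to chemical for 24 h. ICAM-1 was then quantified by ELISA, and the data were fit bidirectionally against DMSO as the negative control and baseline.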

Read-out in assay [8]: Interferon-gamma inducible Protein 10 (IP10), CXCL10 (gene 3627)
The experiment in a line: BSK_KF3CT_IP10: BioMAP Diversity Plus: KF3CT Assay for Interferon-gamma inducible Protein 10 (IP10) Biomarker Activity (AID 2283068). The following applies: primary human keratinocytes with fibroblasts; actives raise or lower the signal. The essentials:
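Human keratinocyte plus foreskin fibroblast primary co-culture exposed to test chemical for 24 h; IP-10 measured by ELISA. Concentration-response fitted bidirectionally against DMSO control as baseline.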

The nature of assay [9]: BSK_KF3CT_SRB: Viability Assessment in the BioMAP Diversity Plus: KF3CT Assay (AID 2283069).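 Note: fitted for both signal gain and loss against DMSO baseline.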 The following applies: primary human keratinocytes with fibroblasts. The essentials:
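Keratinocytes co-cultured with foreskin fibroblasts (human primary); chemical added, 24 h; fix 10% TCA, stain 0.1% SRB, A560. Bidirectional fit vs DMSO.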

Read-out in assay [10]: Interleukin-1 alpha (IL1a), IL1A (gene 3552)
The experiment in a line: BSK_KF3CT_IL1a: BioMAP Diversity Plus: KF3CT Assay for Interleukin-1 alpha (IL1a) Biomarker Activity (AID 2283070). The settings on record: primary human keratinocytes with fibroblasts; actives raise or lower the signal. In a few lines:
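Chemicals were dosed onto co-cultured human keratinocytes and foreskin fibroblasts, IL-1a was quantified by ELISA at 24 h, and activity was fitted in both directions relative to DMSO controls.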

Read-out in assay [11]: TIMP metallopeptidase inhibitor 2 (TIMP2), TIMP2 (gene 7077)
Briefly: BSK_KF3CT_TIMP2: BioMAP Diversity Plus: KF3CT Assay for TIMP metallopeptidase inhibitor 2 (TIMP2) Biomarker Activity (AID 2283071). The settings on record: primary human keratinocytes with fibroblasts; actives raise or lower the signal. In a few lines:
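Cells: human keratinocytes co-cultured with foreskin fibroblasts. Treat with chemical, 24 h. Measure TIMP-2 by ELISA; fit curves bidirectionally vs DMSO baseline.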

Read-out in assay [12]: Transforming growth factor beta 1 (TGFb1), TGFB1 (gene 7040)
The experiment in a line: BSK_KF3CT_TGFb1: BioMAP Diversity Plus: KF3CT Assay for Transforming growth factor beta 1 (TGFb1) Biomarker Activity (AID 2283072). The settings on record: primary human keratinocytes with fibroblasts; actives raise or lower the signal. In a few lines:
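Primary human skin cells (keratinocytes, foreskin fibroblasts) were co-cultured, exposed to test chemical and sampled at 24 h. TGF-b1 levels were measured by ELISA and fitted bidirectionally relative to DMSO.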

Read-out in assay [13]: C-C motif chemokine 2 (Homo sapiens) (UniProt P13500)
Briefly: BSK_KF3CT_MCP1: BioMAP Diversity Plus: KF3CT Assay for Monocyte Chemoattractant Protein 1 (MCP1/CCL2) Biomarker Activity (AID 2283073). The settings on record: primary human keratinocytes with fibroblasts; actives raise or lower the signal. In a few lines: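 Human keratinocyte plus foreskin fibroblast primary co-culture exposed to chemical for 24 h. MCP-1 levels measured by ELISA. Bidirectional curve fitting relative to DMSO negative control as baseline.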

Read-out in assay [14]: Matrix Metallopeptidase 9 (MMP9), MMP9 (gene 4318)
Briefly: BSK_KF3CT_MMP9: BioMAP Diversity Plus: KF3CT Assay for Matrix Metallopeptidase 9 (MMP9) Biomarker Activity (AID 2283074).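 For AC50: MMP9 protein level quantified by ELISA in the co-culture.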 The settings on record: primary human keratinocytes with fibroblasts; actives raise or lower the signal. In a few lines: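 Human keratinocyte/foreskin fibroblast co-culture; compound added; 24 h; MMP-9 by ELISA; bidirectional fit vs DMSO baseline.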

Read-out in assay [15]: urokinase plasminogen activator (uPA), PLAU (gene 5328)
The experiment in a line: BSK_KF3CT_uPA: BioMAP Diversity Plus: KF3CT Assay for urokinase plasminogen activator (uPA) Biomarker Activity (AID 2283075). The settings on record: primary human keratinocytes with fibroblasts; actives raise or lower the signal. In a few lines: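 ELISA readout of uPA, analyzed for signal gain or loss relative to DMSO, from a human primary keratinocyte–foreskin fibroblast co-culture measured 24 h after chemical treatment.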

Read-out in the next assay: CD40, CD40 (gene 958)
The experiment in a line: BSK_LPS_CD40: BioMAP Diversity Plus: LPS Assay for CD40 Biomarker Activity (AID 2283076). The following applies: primary human HUVEC with PBMC; actives raise or lower the signal. The essentials:
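Primary human umbilical vein endothelial cells co-cultured with peripheral blood mononuclear cells, LPS-stimulated, were dosed with chemical and read 24 h later. CD40 levels were measured by ELISA and fitted bidirectionally against DMSO as negative control and baseline.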

Read-out in assay [16]: E-selectin (Homo sapiens) (UniProt P16581)
The experiment in a line: BSK_LPS_Eselectin: BioMAP Diversity Plus: LPS Assay for Eselectin Biomarker Activity (AID 2283077). The settings on record: primary human HUVEC with PBMC; actives raise or lower the signal. The essentials:
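Human umbilical vein endothelial cells co-cultured with peripheral blood mononuclear cells under LPS stimulation; E-selectin measured by ELISA 24 h after chemical dosing. Activity fitted bidirectionally against DMSO as negative control and baseline.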

Read-out in assay [17]: Interleukin-8 (IL8), CXCL8 (gene 3576)
The experiment in a line: BSK_LPS_IL8: BioMAP Diversity Plus: LPS Assay for Interleukin-8 (IL8) Biomarker Activity (AID 2283078). The settings on record: primary human HUVEC with PBMC; actives raise or lower the signal. In a few lines:
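Human umbilical vein endothelial cells co-cultured with PBMC were stimulated with LPS; IL-8 levels were measured by ELISA 24 h after chemical dosing. Activity was fitted bidirectionally against DMSO as negative control and baseline.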

Assay [18] can be described thus: BSK_LPS_SRB: Viability Assessment in the BioMAP Diversity Plus: LPS Assay (AID 2283079).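 Note: total protein by sulforhodamine B absorbance as a cytotoxicity measure; measured one day after compound addition; fitted in both directions against DMSO so loss or gain of signal counts.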 The following applies: primary human HUVEC with PBMC. The essentials: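 Human umbilical vein endothelial cells co-cultured with PBMC (LPS system) were dosed for 24 h. Total protein was stained with 0.1% sulforhodamine B after 10% TCA fixation, read at 560 nm, and fitted bidirectionally against DMSO baseline.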

Read-out in assay [19]: Interleukin-1 alpha (IL1a), IL1A (gene 3552)
The experiment in a line: BSK_LPS_IL1a: BioMAP Diversity Plus: LPS Assay for Interleukin-1 alpha (IL1a) Biomarker Activity (AID 2283080). The following applies: primary human HUVEC with PBMC; actives raise or lower the signal. In a few lines: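 Human umbilical vein endothelial cells co-cultured with peripheral blood mononuclear cells were LPS-stimulated and exposed to test chemicals for 24 h. IL-1 alpha was quantified by ELISA, with bidirectional curve fitting against DMSO as the negative control and baseline.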

E-selectin (Homo sapiens), sequence (P16581 whole entry, looked up): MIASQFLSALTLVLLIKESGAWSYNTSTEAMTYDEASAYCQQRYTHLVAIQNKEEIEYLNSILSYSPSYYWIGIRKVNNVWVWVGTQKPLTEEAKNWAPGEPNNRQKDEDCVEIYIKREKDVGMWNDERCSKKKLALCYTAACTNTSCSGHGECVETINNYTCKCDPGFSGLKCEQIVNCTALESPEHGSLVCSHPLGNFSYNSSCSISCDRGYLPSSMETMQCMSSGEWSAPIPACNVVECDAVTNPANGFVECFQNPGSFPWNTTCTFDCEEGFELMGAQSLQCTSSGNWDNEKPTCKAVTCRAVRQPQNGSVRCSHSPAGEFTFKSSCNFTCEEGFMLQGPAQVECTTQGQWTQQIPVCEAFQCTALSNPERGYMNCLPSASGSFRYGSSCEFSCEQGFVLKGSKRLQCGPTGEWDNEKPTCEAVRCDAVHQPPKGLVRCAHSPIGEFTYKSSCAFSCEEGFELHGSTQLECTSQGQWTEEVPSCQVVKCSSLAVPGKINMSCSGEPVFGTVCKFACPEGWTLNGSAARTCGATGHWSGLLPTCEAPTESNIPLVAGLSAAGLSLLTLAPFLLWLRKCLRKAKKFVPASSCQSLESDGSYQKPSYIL

Regarding `CC1=C2C[C@H]3[C@@H](CC=C4C[C@@H](O)CC[C@@]43C)[C@@H]2CC[C@]12O[C@@H]1C[C@H](C)CN[C@H]1[C@H]2C`, the result in [1], in assay [2], in [3], in [4], in [5] and in [6] was inactive. For the same molecule, the outcome in assay [7], in assay [8], in assay [9], in [10], in assay [11] and in [12] was inactive. The outcome in [13] was “inactive”; in [14], “inactive”; in assay [15], “inactive”; with CD40, CD40 (gene 958), “inactive”; in assay [16], “inactive”; in assay [17] it was “inactive”. Besides, the result in [18] and in assay [19] was inactive.
Consider `ClC1=C(Cl)[C@]2(Cl)[C@@H]3[C@@H]4C[C@@H]([C@H]5O[C@@H]45)[C@@H]3[C@@]1(Cl)C2(Cl)Cl`, for which the result in assay [1], in assay [2], in assay [3], in [4], in assay [6] and in [7] was inactive. The outcome in assay [8], in [9], in [10], in [11], in assay [12] and in [13] was inactive. In addition, the outcome in [14] was “inactive”; in [15] it was “inactive”; in the assay with CD40, CD40 (gene 958) it was “inactive”; in assay [16], “inactive”; in assay [17], “inactive”; in assay [18], “inactive”. For the same molecule, the result in assay [19] was inactive.
For `O=C(O)C(F)(F)C(F)(F)C(F)(F)C(F)(F)C(F)(F)C(F)(F)C(F)(F)C(F)(F)C(F)(F)F`, the half-maximal activity concentration (AC50) (in general, the concentration giving half of the maximal activity seen) in [1] is 28.5 µM (active) and 48.8 µM (active) and 49 µM (active); in assay [2] it was 35 µM (active) and 22.2 µM (active) and 39.3 µM (active); in [3], 33 µM (active) and 36.5 µM (active) and 37.9 µM (active); in [4] it was 33.3 µM (active) and 26.9 µM (active) and 40.3 µM (active); in assay [5], 31.2 µM (active) and 17.9 µM (active) and 19.4 µM (active); in assay [6], 33.1 µM (active) and 38.3 µM (active) and 47 µM (active). The AC50 in [7] was 36.7 µM (active) and 45.8 µM (active) and 54.9 µM (active); in assay [8], 17.3 µM (active) and 46.9 µM (active) and 40.5 µM (active); in assay [9], 33.1 µM (active) and 50.3 µM (active) and 50.8 µM (active); in assay [10], 33.5 µM (active) and 47.2 µM (active) and 46.8 µM (active); in [11], 31 µM (active) and 45 µM (active) and 44.7 µM (active); in assay [12] it was 30.8 µM (active). Moreover, the half-maximal activity concentration (AC50) is 20 µM (active) and 30.2 µM (active) and 27.5 µM (active) in [14]; 31.4 µM (active) and 55 µM (active) and 50.7 µM (active) in assay [15]; 30 µM (active) and 49.1 µM (active) with CD40, CD40 (gene 958); 53.8 µM (active) and 51 µM (active) in assay [16]; 46.1 µM (active) and 46.7 µM (active) in [17]; 31.3 µM (active) and 56.6 µM (active) and 54.8 µM (active) in [18]. Further, the concentration at half-maximal activity (AC50) in assay [19] was 45.7 µM (active) and 45.5 µM (active). For the same molecule, the outcome was “inactive” in the assay with CD40, CD40 (gene 958); “inactive” in assay [16]; “inactive” in [17]; “inactive” in assay [19].
